We go through 40 sequences from the supplement of paper PMC6555819.

The first assay deals with FXR:RXRa (NR concentration 270 nM, RXRa partner concentration 90 nM). As to the kind of experiment: PBM binding z-score (relative to random genomic background probes); higher = stronger binding; sequences stand for … in GC…GCGATTGACAGCGTAGAATGAAGG
An outline of the steps: (§1)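 Custom Agilent 4×180K protein-binding microarrays carried double-stranded probes, each with a 34-nt variable region. These regions held direct-repeat seeds, single-nucleotide variants, half-site ablations and random human genomic background sequences. Ligand-free nuclear receptor dimers were incubated on the arrays for 1 h, antibodies against each partner (one per run) detected binding, and scanned fluorescence was regression-normalized. Binding z-scores take the random background probes as reference.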
Consider GATACAGGGTCAGCTAGAGGCCTGAGTATGGAAA, for which the PBM binding z-score was determined as 4.07.

In turn, CTCGAAAGGTCGTGCTCAGGTGAGCATACCAAAC showed a PBM binding z-score of 5.82.

In turn, CGTCCAAGGTCAAAGGTCAGTGAGGAGATGACGG gave a PBM binding z-score of 8.06.

GATGCTAGGTCAACTGATGGTCAGCTAAAGCTCG showed a PBM binding z-score of 3.82.

For AGATTGAGGTTATTAAGATCAGGGAATTGCGGTC, the PBM binding z-score stood at 1.61.

For CGTCCAAGGCCAATGCTAGGTCAGTGAAAGCATT, the PBM binding z-score stood at 0.0419.

The sequence GAAACAGGGTCAAGGCCAGAGTACGCGTATTGAT showed a PBM binding z-score of 7.06.

Regarding CCGCCTAGGTCAGGGCCAGTATAGGAGGAACGTT, the PBM binding z-score was determined as 1.6.

As for CCGAGTAGGTTAGGGGGCATTCAGGCAACGGTGA, the PBM binding z-score is 1.36.

ACTCGGAGGACAACGGTCAGAGCTACGCCAGTGA yielded a PBM binding z-score of 0.0223.

In turn, CGTCAAAGTTCAACTAAGGTAACGTACAGCACGC displayed a PBM binding z-score of 7.43.

For the sequence GCGACTGGGGCATCAGCAGGTTACAATAACTTAA, the PBM binding z-score is -0.294.

TCTCGGAAGACACGAAAGGTCAGAGCTCGACATC gave a PBM binding z-score of 2.36.

TCGAGAAGGTTAGTCGGGGCATTCAGCCAACATA yielded a PBM binding z-score of 0.663.

As for AGAATGAGGTTATACGTAGATCAGGGAGGAAAGT, the PBM binding z-score stood at 2.22.

In turn, ATATGTAGGTTATCGGGCCATTCAGTTTGCGCAT came in with a PBM binding z-score of 0.607.

TATACAGGGTAAAAGGCCAGAGTACGAATGTCGA gave a PBM binding z-score of 0.526.

For the sequence CCTGCTAGGTAAATGGTCAGCTAAAGCAGCTCGC, the PBM binding z-score was -0.299.

Sequence TCTAATTGGTCAAAGGTCACACACTCGAAATGCG showed a PBM binding z-score of 6.13.

Sequence TCATATAGGTTAATGCTAGGTGAAAGTCCGATCT displayed a PBM binding z-score of 1.19.

In turn, TAGCCTAGGTCAGATCGGCCCAGTATACGCTATA returned a PBM binding z-score of 1.44.

For the sequence CAAACTAGGTAACAGAGGTCAAAGTCCGTGCGTA, the PBM binding z-score was found to be 5.29.

In turn, CCTTACGGGTCACTGACAGGTTACAGCATTTGGA returned a PBM binding z-score of 5.61.

CCAGACAGGTGAAAAGTAACTCAGTCTGGTACGC had a PBM binding z-score of -0.306.

Turning to ATCTCTAGGTAACCAAGATCAGTGAATGCCGAAC, the PBM binding z-score was 0.221.

Consider CCTACTGAGCCAAAGGTCATTGATTCCAATGCTC, for which the PBM binding z-score was 5.45.

The sequence GCGACTGGGGCATCAGAAGGTTACCATAACTTAA had a PBM binding z-score of -0.0561.

ATCTATAGGTAACCAAGTTCAGTGAATGCCGAAC gave a PBM binding z-score of 0.275.

Consider CCAGACAGGTGAGAAGGCAACTCAGCCTCGATTA, for which the PBM binding z-score was 0.0587.

In turn, CCAGTCAGGTGAGAAGGTAACTCAGCCTCGATTA displayed a PBM binding z-score of 0.104.

Sequence TCGACTAGGTTAGTCGGGGCATTCAGCCAACATA returned a PBM binding z-score of -0.0811.

In turn, CGTCCAAGTTCAACTAAGGTAACGTAAAGCACGC had a PBM binding z-score of 4.27.

In turn, AATACAGGGGCACTAGGCCAGAGTAGGTACGAAT registered a PBM binding z-score of -0.0916.

For CCTGCTAGGTCATGGACAGCTAATCTACAGTATG, the PBM binding z-score worked out at 3.61.

GCTAGTTGGGCAGTAAAAGGTCACACACCGGTCG: the PBM binding z-score is 3.19.

With TCAGACGGGTGAAGGTAACTCAGGTACGCAGTCG, the PBM binding z-score came to 0.211.

Consider ATCTCTAGGTACGACTCAGTTCAGTGAAGAACGC, for which the PBM binding z-score worked out at 0.373.

GCGACTGGGGCATAGCAGGTTACCATAAGGTTGG came in with a PBM binding z-score of 0.397.

CGTCAAAGTTCAACTAAGGTAACGTAAAGCACGC displayed a PBM binding z-score of 7.09.

In the case of TCAGACAGGTGAACGTAACTCAGGTACGCAGTCG, the PBM binding z-score amounted to 0.443.

The test system of the next assay is LXRa:RXRa (NR concentration 270 nM, RXRa partner concentration 90 nM). Described as above. An outline of the steps:
as §1
In turn, GATACAGGGTCAGCTAGAGGCCTGAGTATGGAAA displayed a PBM binding z-score of 2.14.

The sequence CTCGAAAGGTCGTGCTCAGGTGAGCATACCAAAC displayed a PBM binding z-score of 4.04.

Regarding CGTCCAAGGTCAAAGGTCAGTGAGGAGATGACGG, the PBM binding z-score came out at 7.01.

GATGCTAGGTCAACTGATGGTCAGCTAAAGCTCG: the PBM binding z-score came to 3.15.

AGATTGAGGTTATTAAGATCAGGGAATTGCGGTC gave a PBM binding z-score of 1.28.

CGTCCAAGGCCAATGCTAGGTCAGTGAAAGCATT registered a PBM binding z-score of -0.0335.

On to GAAACAGGGTCAAGGCCAGAGTACGCGTATTGAT, for which the PBM binding z-score was 4.18.

Sequence CCGCCTAGGTCAGGGCCAGTATAGGAGGAACGTT yielded a PBM binding z-score of 1.11.

Consider CCGAGTAGGTTAGGGGGCATTCAGGCAACGGTGA, for which the PBM binding z-score came out at 1.91.

Sequence ACTCGGAGGACAACGGTCAGAGCTACGCCAGTGA registered a PBM binding z-score of -0.221.

As to CGTCAAAGTTCAACTAAGGTAACGTACAGCACGC, the PBM binding z-score came out at 6.41.

Sequence GCGACTGGGGCATCAGCAGGTTACAATAACTTAA returned a PBM binding z-score of -0.143.

As for TCTCGGAAGACACGAAAGGTCAGAGCTCGACATC, the PBM binding z-score is 3.38.

Sequence TCGAGAAGGTTAGTCGGGGCATTCAGCCAACATA gave a PBM binding z-score of 0.631.

Sequence AGAATGAGGTTATACGTAGATCAGGGAGGAAAGT returned a PBM binding z-score of 1.64.

In turn, ATATGTAGGTTATCGGGCCATTCAGTTTGCGCAT returned a PBM binding z-score of 1.03.

With TATACAGGGTAAAAGGCCAGAGTACGAATGTCGA, the PBM binding z-score amounted to 0.732.

Sequence CCTGCTAGGTAAATGGTCAGCTAAAGCAGCTCGC registered a PBM binding z-score of -0.376.

On to TCTAATTGGTCAAAGGTCACACACTCGAAATGCG, for which the PBM binding z-score was found to be 5.81.

In turn, TCATATAGGTTAATGCTAGGTGAAAGTCCGATCT yielded a PBM binding z-score of 2.25.

With TAGCCTAGGTCAGATCGGCCCAGTATACGCTATA, the PBM binding z-score was determined as 1.09.

Consider CAAACTAGGTAACAGAGGTCAAAGTCCGTGCGTA, for which the PBM binding z-score is 6.1.

CCTTACGGGTCACTGACAGGTTACAGCATTTGGA registered a PBM binding z-score of 3.93.

The sequence CCAGACAGGTGAAAAGTAACTCAGTCTGGTACGC came in with a PBM binding z-score of -0.0475.

In turn, ATCTCTAGGTAACCAAGATCAGTGAATGCCGAAC yielded a PBM binding z-score of 0.126.

Turning to CCTACTGAGCCAAAGGTCATTGATTCCAATGCTC, the PBM binding z-score was found to be 5.55.

GCGACTGGGGCATCAGAAGGTTACCATAACTTAA yielded a PBM binding z-score of 0.0873.

Sequence ATCTATAGGTAACCAAGTTCAGTGAATGCCGAAC registered a PBM binding z-score of 0.814.

Sequence CCAGACAGGTGAGAAGGCAACTCAGCCTCGATTA had a PBM binding z-score of -0.0895.

Take CCAGTCAGGTGAGAAGGTAACTCAGCCTCGATTA: the PBM binding z-score stood at 0.00917.

The sequence TCGACTAGGTTAGTCGGGGCATTCAGCCAACATA came in with a PBM binding z-score of -0.0624.

As to CGTCCAAGTTCAACTAAGGTAACGTAAAGCACGC, the PBM binding z-score came to 3.59.

As to AATACAGGGGCACTAGGCCAGAGTAGGTACGAAT, the PBM binding z-score is 0.117.

As for CCTGCTAGGTCATGGACAGCTAATCTACAGTATG, the PBM binding z-score came to 2.77.

Take GCTAGTTGGGCAGTAAAAGGTCACACACCGGTCG: the PBM binding z-score came out at 4.3.

The sequence TCAGACGGGTGAAGGTAACTCAGGTACGCAGTCG returned a PBM binding z-score of 1.12.

As for ATCTCTAGGTACGACTCAGTTCAGTGAAGAACGC, the PBM binding z-score was determined as 0.42.

In turn, GCGACTGGGGCATAGCAGGTTACCATAAGGTTGG gave a PBM binding z-score of 0.135.

In turn, CGTCAAAGTTCAACTAAGGTAACGTAAAGCACGC came in with a PBM binding z-score of 6.32.

As to TCAGACAGGTGAACGTAACTCAGGTACGCAGTCG, the PBM binding z-score was found to be 0.558.
